High-throughput results: PubChem, National Center for Advancing Translational Sciences (NCATS)
Shown are actives, neighbours in structure and some others; about 19% of the full set was active somewhere.
TDP1 block – blocks human tyrosyl-DNA phosphodiesterase 1. Q9NUW8. recombinant TDP1, AlphaScreen DNA substrate cleavage. Potency, µM (highest dose often 130 µM), for the others: top-dose activity change, negative = inhibition, usual class: inhibitors. hit rate 0.28% among 350,000; also: nearly all actives have a fitted effect of over 40% in size
Target sequence (Q9NUW8 whole entry, looked up): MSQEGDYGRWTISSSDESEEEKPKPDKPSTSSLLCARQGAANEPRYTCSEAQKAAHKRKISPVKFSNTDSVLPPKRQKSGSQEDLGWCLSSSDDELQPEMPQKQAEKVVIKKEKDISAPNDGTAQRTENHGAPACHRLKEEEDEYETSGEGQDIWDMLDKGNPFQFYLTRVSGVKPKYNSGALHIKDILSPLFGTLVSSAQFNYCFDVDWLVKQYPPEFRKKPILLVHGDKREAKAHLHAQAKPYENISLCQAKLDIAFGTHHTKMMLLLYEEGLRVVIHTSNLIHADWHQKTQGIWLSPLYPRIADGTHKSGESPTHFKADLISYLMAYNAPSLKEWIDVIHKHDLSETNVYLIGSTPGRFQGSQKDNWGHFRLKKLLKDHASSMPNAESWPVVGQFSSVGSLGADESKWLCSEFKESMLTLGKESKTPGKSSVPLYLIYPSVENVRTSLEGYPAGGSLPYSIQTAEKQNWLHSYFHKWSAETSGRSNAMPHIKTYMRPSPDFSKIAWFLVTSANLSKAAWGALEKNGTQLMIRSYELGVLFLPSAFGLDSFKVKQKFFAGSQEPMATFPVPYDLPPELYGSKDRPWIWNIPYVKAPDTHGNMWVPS
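Here, a 5' biotin and 3' phosphotyrosine-FITC DNA oligonucleotide reports Tdp1 activity: intact substrate bridges AlphaScreen beads, while cleavage leaves a 3' phosphate and drops signal. All incubations at room temperature.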
DT40 TDP1 no CPT – qHTS for Inhibitors of human tyrosyl-DNA phosphodiesterase 1 (TDP1): qHTS in cells in absence of CPT | DT40 Tdp1-/- hTDP1 cells, no CPT, ATP luminescence, 48 h | hit rate 15% among 420,000 | Potency, µM (series often up to 46.2 µM), without a hit: top-dose activity change, negative = growth inhibition, usual class: inhibitors; also: nearly all actives have a fitted effect of over 55% in size
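Chicken DT40 Tdp1-/- cells stably complemented with human TDP1 were seeded at 400 cells/well with DMSO in place of 20 nM camptothecin. After compound pinning, cells grew at least 48 hr at 37 °C; viability read by CellTiter-Glo luminescence.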
VP16 counter – Gal4-VP16 reporter inhibition counter-screen; Drosophila S2 Gal4-VP16 UAS-luciferase, luminescence, 20 h; Potency, µM (series often up to 53.6 µM), for inactives: at the top dose activity, negative = inhibition, actives largely listed as inhibitors; hit rate 3.5% among 310,000; AID 2546;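 also: Gal4-VP16 expression switched on by copper sulfate through the metallothionein promoter; nearly all actives have a fitted effect of over 50% in size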
RORg inh – blocks mouse ROR gamma transcriptional activity; P51450; Drosophila S2 Gal4-RORgamma UAS-luciferase reporter, 20 h; Potency, µM (highest dose often 53.6 µM), for inactives: at the top dose activity change, negative = inhibition, usual class: inhibitors; hit rate 5.4% among 310,000; AID 2551; also: nearly all actives have a fitted effect of over 60% in size
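Luciferase reporter read in Schneider cells carrying Gal4-RORγ (mouse) and UAS-Photinus luciferase; cells given compound 1 h before 700 uM copper sulfate induction, then incubated 20 h at ambient temperature.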
DT40 TDP1 CPT – DT40-hTDP1 cell growth loss with CPT; Potency, µM (series often up to 46.2 µM), inactives show at the top dose activity change, negative = growth inhibition, hits mostly inhibitors; hit rate 12% among 420,000; chicken DT40 Tdp1-/-;hTDP1 cells + 20 nM CPT, ATP luminescence, 48 h; also: nearly all actives have a fitted effect of over 55% in size
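Chicken DT40 Tdp1-/- cells complemented with human TDP1, 400 cells/well, exposed to compounds plus 20 nM camptothecin for at least 48 h at 37 C; viability read as ATP content by CellTiter-Glo luminescence.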
* = called active by the depositor; ? = inconclusive; · = no result given; [ ] = remark or other dose. Calls follow the shape of the dose curve; as a rule, active = well fitted curve in the direction sought with a large enough effect; inconclusive = small, poorly fitted or top-dose-only effect, or another doubt; inactive = no such curve, though single readings can be large; an effect the other way counts as inactive or inconclusive. % is scaled to controls: 0 for no effect and ±100 for the full control effect; potency is read from the fitted curve at half-maximal effect.

SMILES	TDP1 block	DT40 TDP1 no CPT	VP16 counter	RORg inh	DT40 TDP1 CPT
CCSc1ncc(Cl)c(C(=O)Nc2cccc(Cl)c2)n1	-4%	?	·	·	10µM*
CCOc1cc(N2CCOCC2)c(OCC)cc1NC(=O)C(C)C	6%	-15%	2%	-5%	-22%
COc1c(O)c(O)c2cc(OC)c3c(OC)cc(=O)c4c5c(=O)c(OC)c(C(C)=O)c6c5c(c1CC=6C)c2c34	25%	·	-8%	5%	·
Cc1ccc(C)c(N2CCN(C(=O)CN3C(=O)CSc4c3c(C)nn4-c3ccccc3)CC2)c1	5%	26µM*	·	·	18µM*
CC(=O)c1ccc(OCC(=O)c2cc(C)n(-c3ccc4c(c3)OCO4)c2C)cc1	-3%	10µM*	10µM*	?	23µM*
O=C(O)c1ccc(NC(=S)Nc2ccc(S(=O)(=O)Nc3ccccn3)cc2)cc1	·	0%	·	·	6%
COc1ccc(NC(=O)C2CCCN(c3ncnc4onc(C)c34)C2)cc1OC (stereo not drawn)	6%	23µM*	·	·	?
FC(F)(F)c1cccc(NC(=S)N(CCCN2CCCC2)Cc2cccn2Cc2ccc(Cl)cc2)c1	8%	16µM*	?	14µM*	?
CCn1cc(C(=O)NCCc2ccccc2)c(=O)c2cc(S(=O)(=O)N3CCOCC3)ccc21	-2%	-11%	·	·	-15%
COC(=O)c1ccc(C(C(=O)NC2CCCCC2)N(CCc2ccccc2)C(=O)Cc2cccs2)cc1 (stereo not drawn)	-1%	6.5µM*	-11%	3%[10 µM]	5.2µM*
COc1ccc(-n2c(COc3ccccc3)nnc2SCC(N)=O)cc1	2%	-1%	-3%	6%	-14%
CCOc1ccc(NC(=O)NC(=O)N(C(C)C)S(C)(=O)=O)cc1	0%	-11%	-1%	20%	?
CCCCNC1=CC(=O)C(=O)c2ccccc21	-3%	21µM*	-29%	8%	8.2µM*
CCN1C(=O)[C@H]2[C@@H](c3ccc(-c4ccccc4)cc3)N[C@@](CC(C)C)(C(=O)OC)[C@H]2C1=O	-1%	18µM*	·	·	26µM*
CC(=O)N1CCc2c(sc3c2c(=O)n(CCc2ccccc2)c(=O)n3Cc2ccc(Cl)cc2)C1	5%	?	·	·	?
CCOc1ccc(OCC(=O)N2CCN(S(=O)(=O)c3ccccc3)CC2)cc1	·	-20%	·	·	-26%
COc1cccc(CNC(=O)c2cccc(NC(=O)c3nsc4ccccc34)c2)c1	0%	21µM*	·	·	?
O=C1C(=C(c2ccccc2)c2ccccc2)Nc2ccccc21	13%	15µM*	14%	13%	13µM*
Cc1ccc(NC(=O)c2sc(Cl)nc2-c2ccccc2)cc1C	1%	18µM*	20%	0%	?
COc1ccc(NS(=O)(=O)c2ccc3[nH]c4c(c3c2)CCCCCC4)cc1	7%	?	·	·	?
COc1ccc(-c2oc3ncn4nc(-c5ccccc5O)nc4c3c2-c2ccc(OC)cc2)cc1	0%[12.3 µM]	-12%	·	·	-2%
O=C(c1ccoc1)N1CCN(c2cc(-c3ccco3)nc3cc(-c4ccccc4)nn23)CC1	·	7.3µM*	·	·	8.2µM*
O=C1c2ccccc2NC2CCCCCN12 (stereo not drawn)	-5%	-3%	17%	?	-3%
O=C1[C@H]2[C@@H](C(=O)N1c1cccc3ccccc13)C1(C(=O)c3ccccc3C1=O)N1CCC[C@@H]21	-7%	-26%	20µM*	-80%	-19%
O=C(NC1=NCCS1)c1sc2cc(Cl)cc(Cl)c2c1Cl	2%	?	?	6.3µM*	?
SMILES	TDP1 block	DT40 TDP1 no CPT	VP16 counter	RORg inh	DT40 TDP1 CPT
CCc1ccc(S(=O)(=O)c2cn(C)c3cc(N4CCN(CC)CC4)c(F)cc3c2=O)cc1	5%	?	·	·	?
Cc1cc(N2CCOCC2)n2ncc(-c3ccccc3)c2n1	-4%	?	13µM*	?	?
Cc1ccc(NC(=S)NNC(=O)CSc2nnc(-c3ccc(Cl)cc3)n2C2CCCCC2)cc1	8%	?	?	11µM*	?
Cc1ccc(S(=O)(=O)N(C)CC(=O)OCC(=O)c2ccc3c(c2)NC(=O)CO3)cc1	0%	5%	·	·	12%
CNc1cccc(-c2cccc(C(=O)N3CCOCC3)c2)n1	·	-3%	·	·	1%
CCOC(=O)C1CCN(C(=O)c2nn(-c3ccc(OC)cc3)c(=O)c3c2c2ccccc2n3C)CC1	-7%	?	·	·	?
COC(=O)c1ccc(C2c3[nH]c4ccccc4c3C[C@H]3C(=O)N(C4CC4)CC(=O)N23)cc1 (stereo partly drawn)	·	10%	7%	5%	-1%
N#CC(C#N)=Cc1ccc(OC(=O)c2ccccn2)cc1	2%	-25%	-25%	13µM*	-7%
CCn1c(SCC(=O)c2ccc(O)c(O)c2)nnc1-c1ccc(C)cc1	-4%	?	-9%	-8%	23µM*
CCC1=C(OC(=O)N(CC)CC)N2C(=O)OC(=NCCc3c[nH]c4ccccc34)[C@]2(C)[C@H]2C1=CC[C@H]1C(=O)NC(=O)[C@H]12	16%	-19%	-2%	29%	-23%
COc1ccc(NC(=O)c2cc(Br)ccc2Cl)c([N+](=O)[O-])c1	5%	-15%	-7%	-8%	1%
CCOc1ccccc1NS(=O)(=O)c1csc(C(N)=O)c1	·	-16%	-3%	14%	0%
CCCCc1nc2c(c3c1CC(C)OC3)CN(CCC(C)C)CC2 (stereo not drawn)	5%[21 µM]	·	-4%[10 µM]	-4%[10 µM]	·
CCCCn1c(N)c(NCc2ccccc2)c(=O)[nH]c1=O	8%	9%	4%	-11%	3%
OC[C@@H]1[C@@H](c2ccccc2)C(c2cccc(Cl)c2)=NN1c1ccccc1	25µM*	21µM*	-27%	36%	21µM*
Cc1cc(C)n2nc(/C(C#N)=C/c3ccccn3)c(C#N)c2n1	0%	9.2µM*	-21%	-34%	?
Cc1cccc(N(C(=O)c2snc(C(N)=O)c2N)C(C(=O)NCC2CCCO2)c2ccc(N(C)C)cc2)c1 (stereo not drawn)	7%	?	-12%	21%	29µM*
O=C(COC(=O)c1ccc(O)cc1)NC(c1ccccc1)c1ccccc1	2%	-30%	·	·	-5%
CCOc1cc(N2CCOCC2)c(OCC)cc1NC(=O)Cc1ccccc1OC	7%	18µM*	22µM*	-53%	16µM*
O=c1c2ccccc2n(Cc2cccc(Cl)c2)c(=O)n1CCc1ccccc1	0%	?	·	·	?
CC(C)c1[nH]nc2c1C(c1cccs1)C(C#N)=C(N)O2 (stereo not drawn)	3%	?	-22%	-30%	?
